Values joined by “and” are separate entries in the source; they are usually repeats but may differ in a detail not shown here. Identical values can stand only once. Inconclusive results are not listed. Active and inactive are the calls of the source. Unless noted, the rule behind the calls is not given here.
How the values were obtained:
[1] = qHTS Assay for Identifying Gametocytocidal Compounds (AID 743244; active = well fitted curve in the direction sought with a large enough effect; an effect the other way counts as inactive or inconclusive;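 note: % is set by controls: 0 for no effect and ±100 for the full control effect; actives lower the fluorescent signal which means gametocytes are killed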); conditions: P. falciparum 3D7 stage III-V gametocytes, alamarBlue, 72 h; max response: stronger effect = lower value
Method in brief: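 3D7 gametocytes, stages III–V, 20,000/well; cpd 72 h, 37 °C/5% CO2; + alamarBlue 24 h; fluor. Ex 525/Em 598.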

[2] = qHTS profiling for inhibitors of Plasmodium falciparum (3D7) proliferation (AID 743322);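 note: infected erythrocytes exposed to compound for 72 h before lysis; 100% = DMSO vehicle wells and 0% = 0.29 µM artemisinin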; conditions: P. falciparum 3D7 proliferation; at 28.7 µM (top of the series) unless noted
Method in brief: (§1)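 Erythrocytes infected with P. falciparum (0.3% parasitemia, 2.5% hematocrit) incubated with compounds 72 h at 37 C, 5% CO2. Lysis with saponin/Triton buffer containing SYBR Green I, overnight at room temperature in the dark; DNA fluorescence (485/535 nm) normalised to 0.29 uM artemisinin and DMSO.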

[3] = qHTS profiling for inhibitors of Plasmodium falciparum (DD2) proliferation (AID 743323); conditions: lower = more inhibition; at 28.7 µM (top of the series) unless noted
Method in brief: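 Parasite proliferation measured via DNA-dye fluorescence, as uninfected erythrocytes lack DNA. Cultures at 0.3% parasitemia and 2.5% hematocrit incubated 72 h with compound; signal scaled between vehicle and 0.29 uM artemisinin wells.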

[4] = qHTS profiling for inhibitors of Plasmodium falciparum (HB3) proliferation (AID 743324; active = well fitted curve in the direction sought with a large enough effect; an effect the other way counts as inactive or inconclusive;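 note: 100% = DMSO vehicle wells and 0% = artemisinin-treated control wells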); conditions: Plasmodium falciparum HB3 blood-stage proliferation; at 28.7 µM (top of the series) unless noted
Method in brief: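 P. falciparum HB3 grown in erythrocytes (0.3% parasitemia, 2.5% hematocrit final) with compound for 72 h at 37 C, 5% CO2. Parasite DNA detected by SYBR Green after saponin/triton lysis overnight; normalized to 0.29 uM artemisinin and DMSO.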

[5] = qHTS profiling of the MIPE4 collection as inhibitors of Plasmodium falciparum (3D7) proliferation (AID 743344);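 note: scaled between DMSO vehicle wells and 0.29 µM artemisinin as full inhibition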; conditions: P. falciparum 3D7 in erythrocytes, SYBR Green DNA fluorescence, 72 h; at 28.5 µM (top of the series) unless noted
Method in brief: as §1

[6] = qHTS profiling of the MIPE4 collection as inhibitors of Plasmodium falciparum (DD2) proliferation (AID 743345); conditions: P. falciparum Dd2 in erythrocytes, SYBR Green DNA, 72 h; at 28.5 µM (top of the series) unless noted
Method in brief: as §1

[7] = qHTS profiling of the MIPE4 collection as inhibitors of Plasmodium falciparum (DD2) proliferation (Rep 2) (AID 743346); conditions: P. falciparum Dd2 in erythrocytes, SYBR Green DNA, 72 h; at 28.5 µM (top of the series) unless noted
Method in brief: as §1

[8] = qHTS profiling of the MIPE4 collection as inhibitors of Plasmodium falciparum (HB3) proliferation (AID 743347);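 note: plate controls were DMSO vehicle wells for no effect and artemisinin wells for full effect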; conditions: P. falciparum HB3 in erythrocytes, SYBR Green DNA, 72 h; at 28.5 µM (top of the series) unless noted
Method in brief: as §1

[9] = High-throughput drug toxicity screening in the BPDCN cell line Gen2.2 (AID 1224824); conditions: Gen2.2 BPDCN cells; at 45.8 µM (top of the series) unless noted;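 note: cells exposed to compounds for 48 h before reading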
Method in brief: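 CellTiter-Glo luminescence read after 48 h compound exposure at 37 C defines viability; percent activity set with DMSO as 100% and bortezomib (9.2 uM final) as 0%. 500 exponentially growing cells per well, RPMI plus 10% FBS.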

[10] = High-throughput drug toxicity screening in the BPDCN cell line Cal-1 (AID 1224825); conditions: Cal-1 BPDCN cell viability, qHTS; at 45.8 µM (top of the series) unless noted
Method in brief: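 Exponentially growing Cal-1 cells, 500 per well in phenol red-free RPMI with 10% FBS, were exposed to compounds for 48 h at 37 °C, 5% CO2. Viability was read by CellTiter-Glo luminescence and normalised to DMSO (100%) and 9.2 uM bortezomib (0%).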

[11] = qHTS assay for measurement of the activity of small molecule inhibitors on Zika virus induced Caspase-3 activity in human iPSC derived neural progenitor cells (hNPCs) (AID 1224857; active = well fitted curve in the direction sought with a large enough effect; an effect the other way counts as inactive or inconclusive; note: nearly all actives have a fitted effect of over 65% in size; note: potency is the fitted concentration of half-maximal effect)
Method in brief: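 Cells were plated at 350 per well and grown 16 to 20 hours. Compound pretreatment lasted one hour, after which ZIKV (2 FFU/cell) was added for 6 hours. Percent inhibition was normalized between uninfected and infected controls.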

[12] = qHTS assay for measurement of the activity of small molecule inhibitors on Zika virus induced Caspase-3 activity in human astrocytoma cells (AID 1224859; active = well fitted curve in the direction sought with a large enough effect; an effect the other way counts as inactive or inconclusive; note: potency is the fitted concentration of half-maximal effect)
Method in brief: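 Percent inhibition of virus-induced caspase-3/7 signal is calculated against uninfected and ZIKV-infected control cells. Cells are SNB-19, infected at 2 FFU/cell for 6 h after 1 h compound exposure.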

[13] = qHTS Screen of the MIPE 4.0 Collection Against Ewings Sarcoma (RDES) (AID 1259252; active = well fitted curve in the direction sought with a large enough effect; an effect the other way counts as inactive or inconclusive; note: nearly all actives have a fitted effect of over 35% in size; note: potency is the fitted concentration of half-maximal effect)
Method in brief: (§2)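 Measured: ATP luminescence (CellTiter-Glo) 10 min after reagent addition, following 48 h drug treatment. Relative luciferase units converted to percent activity, with no-cell wells as full and DMSO wells as zero inhibition.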

[14] = qHTS Screen of the MIPE 4.0 Collection Against Ewings Sarcoma (TC71) (AID 1259253; active = well fitted curve in the direction sought with a large enough effect; an effect the other way counts as inactive or inconclusive; note: nearly all actives have a fitted effect of over 40% in size; note: potency is the fitted concentration of half-maximal effect)
Method in brief: as §2

[15] = qHTS Screen of the MIPE 4.0 Collection Against Ewings Sarcoma (EW8) (AID 1259255; active = well fitted curve in the direction sought with a large enough effect; an effect the other way counts as inactive or inconclusive; note: nearly all actives have a fitted effect of over 35% in size; note: potency is the fitted concentration of half-maximal effect;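 for viability: 100% = DMSO-treated cells and 0% = medium-only wells without cells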)
Method in brief: as §2

[16] = qHTS assay for cell viability of HEK293 cells (AID 743288; active = well fitted curve in the direction sought with a large enough effect; an effect the other way counts as inactive or inconclusive; note: % is set by controls: 0 for no effect and ±100 for the full control effect; nearly all actives have a fitted effect of over 50% in size); conditions: ATP luminescence (CellTiter-Glo), 18 h; max response: stronger effect = lower value
Method in brief: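 Total intracellular ATP, measured with a luciferase-coupled reagent, indicates the number of viable HEK293 cells. Exposure to test chemicals lasts 18 h at 37 C in 1,536-well format at 2,000 cells/well.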

[17] = qHTS assay for cell viability of the p53RE-bla HCT-116 cell line (AID 743292; active = well fitted curve in the direction sought with a large enough effect; an effect the other way counts as inactive or inconclusive; note: % is set by controls: 0 for no effect and ±100 for the full control effect; nearly all actives have a fitted effect of over 55% in size)
Method in brief: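 In this qHTS counter-screen, metabolically competent p53RE-bla HCT-116 cells were counted via their ATP content. Compounds were applied for 16 h at 37 C and luciferase-coupled luminescence was measured.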

SMILES	max response [1]	remaining parasite growth % (stronger effect = lower value) [2]	activity, percent of control [3]	remaining proliferation (% of control), lower = more inhibition [4]	parasite growth, % of DMSO control [5]	parasite growth remaining, % of DMSO control (lower = more inhibition) [6]	parasite growth, % of control (lower = inhibition) [7]	growth, % of control [8]	cell viability, % of control (lower = more cytotoxic) [9]	viability (% of control) [10]	Potency [11]	Potency [12]	Potency [13]	Potency [14]	Potency [15]	max response [16]	Potency [17]
CCOc1cc(C(=O)Nc2ccc(Cl)c(-c3nc4ccccc4[nH]3)c2)cc(OCC)c1OCC	-21.5% (inactive)	1.56%	15.9%	0.587%	5.5%	58.5%	17%	7.25%	0.788%	43.8%	inactive	inactive	14.8 µM (active)				
OC[C@H](Cc1ccccc1)Nc1nc(Oc2ccc3c(c2)CCC3)nc2c1ncn2Cc1ccc(-c2ccccc2)cc1		6.42%	5.17%	-0.578%	33.7%	44.8%	27%	68.3%	408%	56.2%	inactive	inactive	14.8 µM (active)				
NC(=O)c1ccc(-c2nc(-c3ccc4c(c3)OCCO4)c(-c3ccccn3)[nH]2)cc1		15.5%	4.9%	13.2%	25.9%	18.9%	18.6%	12.9%	607%	102%	inactive	inactive		23.5 µM (active)			
CCOc1cc(C=C2C(=O)N(c3ccccc3)N=C2C)cc(Cl)c1OCC(=O)OC	28.7% (inactive)	88.1%	92.3%	102%	102%	97.3%		98.7%	14.1%	61.6%	inactive	inactive	5.26 µM (active)	inactive			
CN(C)c1ccc(C2Nc3ccc4ccccc4c3C3=C2C(=O)CC(C)(C)C3)cc1Br (stereo not drawn)		2.48%	6.15%	1.79%	28.5%	15%	33.7%	78%	119%	111%	inactive	inactive			inactive		
Clc1ccc(Nc2nnc(Cc3ccncc3)c3ccccc23)cc1	-0.822% (inactive) and -17.1% (inactive)	-0.114%	2.71%	0.459%	34.2%	84.7%	63.4%	53.1%	117%	68.2%	inactive	inactive	2.96 µM (active)	20.9 µM (active)			
COc1nc(-c2ccc3c(c2)OCO3)n(-c2ccc(NC(=O)CSc3ccccc3)cc2)n1	6.75% (inactive)	96.2%	95.9%	94.2%	51.6%	86.8%	61.9%	82%	127%	116%	inactive	inactive		20.9 µM (active)	inactive		
O=C(O)[C@@H](c1ccc(OCc2ccc3ccccc3n2)cc1)C1CCCC1		114%	96.9%	106%	90.1%	102%	130%	84.3%	125%	73.2%	16.6 µM (active)	13.2 µM (active)	inactive	inactive	inactive		
COc1ccc2nc(S(=O)Cc3ncc(C)c(OC)c3C)[nH]c2c1 (stereo not drawn)	-5.18% (inactive) and -4.42% (inactive)	91.3% and 101%	93.3% and 100%	79.1% and 76.7%	61.2%	95%		84.6%	138%	96.8%	inactive	inactive	16.6 µM (active)		inactive	-16.7% (inactive)	inactive
COc1ccc(-c2oc3cc(OC)ccc3c2C(=O)c2ccc(C#N)cc2)cc1	8.18% (inactive)	62.8%	77%	23.4%	23.1%	81.9%	14.8%	16.7%	84.5%	19.6%	inactive	inactive	inactive		inactive		
CCOC(=O)N[C@@H]1CC[C@@H]2[C@@H](C1)C[C@H]1C(=O)O[C@H](C)[C@H]1[C@@H]2C=Cc1ccc(-c2cccc(F)c2)cn1	-4.74% (inactive)	1.23%	7.47%	0.902%	7.63%	45%	22%	5.21%	14.3%	20%	inactive	inactive		20.9 µM (active)			
O=C1[C@H](Cc2ccc(O)cc2)N2C(=O)CCN(C(=O)NCc3ccccc3)[C@H]2CN1Cc1cccc2ccccc12		32.3%	43.6%	-0.183%	5.06%	56%		12.1%	6.07%	31.2%	inactive	inactive		2.96 µM (active)	2.64 µM (active)		
Cn1c(=O)c(F)c(Nc2ccc(I)cc2F)c2c(=O)n(C[C@@H](O)CO)cnc21		83.3%	71.7%	68.4%	12.8%	86.9%	24.5%	7.31%	18%	33%	inactive	inactive		inactive	inactive		
O=C(C=Cc1ccc(/C=C/C(=O)Nc2ccc(C3=NCCN3)cc2)cc1)Nc1ccc(C2=NCCN2)cc1		15.9%	27.3%	10.9%	25.9%	39%	40.5%	54.9%	203%	104%	inactive	inactive	inactive	inactive	inactive		
Nc1nccc(-c2ccc3noc(-c4ccc(Cl)cc4)c3c2)n1	-14.8% (inactive)	77.1%	76.1%	81.1%	85.1%	92.5%		33.5%	68.4%	46.9%	inactive	inactive	5.9 µM (active)				
CC(C)(N)C(=O)N[C@H](COCc1ccccc1)C(=O)N1CCC2(CC1)CN(S(C)(=O)=O)c1ccccc12		88.9%	10.9%	1.31%	22.8%	10.9%	7.19%	26.2%	14.7%	71%	inactive	inactive	20.9 µM (active)	29.6 µM (active)	20.9 µM (active)		
CCN(CC)CCCC(C)Nc1nc(C)cc(Nc2ccc3nc(C)cc(N)c3c2)n1 (stereo not drawn)		29.9%	17.1%		25%	21.1%	14.4%	20%	55.4%	74.8%	inactive	inactive	inactive	inactive			
